# PubChem BioAssay (EPA / NIEHS)
# Calls of active or inactive are those of the source. Rule for the calls: active = hit-call score of the fitted dose curve at least 0.9, where 1 is the maximum; inactive = score below 0.9.
# Legend:
# Settings in all cases: mRNA level, 48 h; actives raise or lower the signal
# [1] = read-out: Cytochrome P450 (CYP1A2), CYP1A2 (gene 1544); assay: LTEA_HepaRG_CYP1A2: Life Technologies and Expression Analysis (LTEA) Assay for Cytochrome P450 (CYP1A2) using HepaRG (AID 2283479)
# Procedure, shortened: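 HepaRG, 48 h exposure, top 100 uM, half-log 8-pt, 0.5% DMSO vehicle, duplicates. Readout: TaqMan qRT-PCR of CYP1A2 mRNA, housekeeping-normalized (ACTB/GAPDH/POLR2A). Gain/loss fit relative to DMSO baseline.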
# [2] = read-out: cysteine-aspartic acid protease (CASP8), CASP8 (gene 841); assay: LTEA_HepaRG_CASP8: Life Technologies and Expression Analysis (LTEA) Assay for cysteine-aspartic acid protease (CASP8) using HepaRG (AID 2283480)
# Procedure, shortened: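 Differentiated HepaRG cells in serum-free induction medium, 48 h exposure, eight-point half-log series from 100 uM in 0.5% DMSO, duplicates. CASP8 mRNA by qRT-PCR, normalized to ACTB, GAPDH, POLR2A; bidirectional fit versus DMSO.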
# [3] = read-out: Cytochrome P450 (CYP2B6), CYP2B6 (gene 1555); assay: LTEA_HepaRG_CYP2B6: Life Technologies and Expression Analysis (LTEA) Assay for Cytochrome P450 (CYP2B6) using HepaRG (AID 2283481)
# Procedure, shortened: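 Read-out is CYP2B6 mRNA by TaqMan qRT-PCR, normalized to three housekeeping genes and fitted bidirectionally against 0.5% DMSO baseline. Human HepaRG cells received test chemicals for 48 h, top concentration 100 uM, half-log dilutions.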
# [4] = read-out: Cytochrome P450 2C19 (Homo sapiens) (UniProt P33261); assay: LTEA_HepaRG_CYP2C19: Life Technologies and Expression Analysis (LTEA) Assay for CYP2C19 using HepaRG (AID 2283482)
# Procedure, shortened: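 HepaRG, 48 h chemical exposure, 8-pt half-log series from 100 uM in 0.5% DMSO, duplicates. Readout: CYP2C19 mRNA by TaqMan qRT-PCR, housekeeping-normalized. Bidirectional fit vs DMSO baseline; phenobarbital 1mM as induction control.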
# [5] = read-out: CYP2C8 (gene 1558); assay: LTEA_HepaRG_CYP2C8: Life Technologies and Expression Analysis (LTEA) Assay for CYP2C8 using HepaRG (AID 2283483)
# Procedure, shortened: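 Differentiated HepaRG cells in serum-free induction medium exposed 48 h in duplicate to 8 half-log concentrations from 100 uM in 0.5% DMSO. CYP2C8 mRNA by qRT-PCR normalized to ACTB, GAPDH, POLR2A; bidirectional fit versus DMSO.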
# [6] = read-out: CYP2C9 (gene 1559); assay: LTEA_HepaRG_CYP2C9: Life Technologies and Expression Analysis (LTEA) Assay for CYP2C9 using HepaRG (AID 2283484)
# Procedure, shortened: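 Differentiated human HepaRG cells in serum-free induction medium were exposed 48 h to chemicals in 8-point half-log series from 100 uM (0.5% DMSO), in duplicate. CYP2C9 mRNA was measured by qRT-PCR, normalized to ACTB/GAPDH/POLR2A, with bidirectional fitting versus DMSO.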
# [7] = read-out: CYP2E1 (gene 1571); assay: LTEA_HepaRG_CYP2E1: Life Technologies and Expression Analysis (LTEA) Assay for CYP2E1 using HepaRG (AID 2283485)
# Procedure, shortened: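 Differentiated HepaRG cells were treated in duplicate for 48 h with chemicals in 0.5% DMSO, from 100 uM downward in half-log dilutions. RNA was then analysed by qRT-PCR for CYP2E1 induction or loss.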
# [8] = read-out: CYP4A11 (gene 1579); assay: LTEA_HepaRG_CYP4A11: Life Technologies and Expression Analysis (LTEA) Assay for CYP4A11 using HepaRG (AID 2283486)
# Procedure, shortened: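 CYP4A11 transcript levels were quantified by TaqMan qRT-PCR after HepaRG human liver cells were treated for 48 hours with test chemicals (top 100 uM, half-log dilutions, 0.5% DMSO). Gain or loss of signal was fitted relative to DMSO.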
# [9] = read-out: Cytochrome P450 3A4 (Homo sapiens) (UniProt P08684); assay: LTEA_HepaRG_CYP3A4: Life Technologies and Expression Analysis (LTEA) Assay for CYP3A4 using HepaRG (AID 2283487)
# Procedure, shortened: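 In a human hepatic line (HepaRG), duplicate wells were treated 48 h with up to 100 uM chemical in half-log dilutions. Endpoint: CYP3A4 mRNA induction or loss relative to 0.5% DMSO vehicle, by qRT-PCR.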
# [10] = read-out: Pro-epidermal growth factor (Homo sapiens) (UniProt P01133); assay: LTEA_HepaRG_EGF: Life Technologies and Expression Analysis (LTEA) Assay for Epidermal growth factor (EGF) using HepaRG (AID 2283489)
# Procedure, shortened: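 qRT-PCR readout of EGF transcript after 48 h chemical exposure of HepaRG cells; eight concentrations from 100 uM down in half-log steps, duplicate wells, 0.5% DMSO vehicle. Bidirectional curve fitting against DMSO baseline.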
# [11] = read-out: Early growth response protein 1 (EGR1) transcription factor, EGR1 (gene 1958); assay: LTEA_HepaRG_EGR1: Life Technologies and Expression Analysis (LTEA) Assay for Early growth response protein 1 (EGR1) transcription factor using HepaRG (AID 2283490)
# Procedure, shortened: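 Differentiated HepaRG cells in serum-free induction medium exposed 48 hours, duplicate, to 8 half-log concentrations up to 100 uM in 0.5% DMSO. EGR1 mRNA measured by TaqMan qRT-PCR, normalized to ACTB, GAPDH, POLR2A; bidirectional fit versus DMSO.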
# [12] = read-out: Ezrin (EZR), EZR (gene 7430); assay: LTEA_HepaRG_EZR: Life Technologies and Expression Analysis (LTEA) Assay for Ezrin (EZR) using HepaRG (AID 2283491)
# Procedure, shortened: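 Gain or loss of EZR mRNA is scored relative to 0.5% DMSO in human HepaRG cultures treated 48 h with test chemicals in duplicate, eight half-log concentrations from 100 uM.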
# [13] = read-out: CYP3A5 (gene 1577); assay: LTEA_HepaRG_CYP3A5: Life Technologies and Expression Analysis (LTEA) Assay for CYP3A5 using HepaRG (AID 2283493)
# Procedure, shortened: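 mRNA induction or loss of CYP3A5 assessed in HepaRG after 48 h dosing, 100 uM top concentration, duplicate wells; TaqMan qRT-PCR with ACTB, GAPDH, POLR2A normalization; 0.5% DMSO as negative control.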
# [14] = read-out: Fatty Acid-Binding Protein 1 (FABP1), FABP1 (gene 2168); assay: LTEA_HepaRG_FABP1: Life Technologies and Expression Analysis (LTEA) Assay for Fatty Acid-Binding Protein 1 (FABP1) using HepaRG (AID 2283494)
# Procedure, shortened: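 Differentiated human HepaRG cells exposed 48 h in serum-free induction medium to eight half-log concentrations up to 100 uM (0.5% DMSO), duplicate. FABP1 mRNA by qRT-PCR, normalised to ACTB, GAPDH, POLR2A; bidirectional fitting against DMSO.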
# [15] = read-out: Cytochrome P450 7A1 (Homo sapiens) (UniProt P22680); assay: LTEA_HepaRG_CYP7A1: Life Technologies and Expression Analysis (LTEA) Assay for Cytochrome P450 7A1 (CYP7A1) using HepaRG (AID 2283496)
# Procedure, shortened: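 Gene expression endpoint in human HepaRG liver cells treated for 48 h with test chemicals (up to 100 uM, 0.5% DMSO). Values come from bidirectional concentration-response fitting versus DMSO.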
# [16] = read-out: Glutathione S-Transferase (GSTA2), GSTA2 (gene 2939); assay: LTEA_HepaRG_GSTA2: Life Technologies and Expression Analysis (LTEA) Assay for Glutathione S-Transferase (GSTA2) using HepaRG (AID 2283497)
# Procedure, shortened: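 Differentiated human HepaRG cells were exposed in duplicate for 48 h in serum-free induction medium, 8 points from 100 uM top in half-log steps, 0.5% DMSO. GSTA2 mRNA was measured by TaqMan qRT-PCR, normalized to ACTB, GAPDH and POLR2A; bidirectional fit versus DMSO.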
# [17] = read-out: DNA damage-inducible transcript 3 (DDIT3), DDIT3 (gene 1649); assay: LTEA_HepaRG_DDIT3: Life Technologies and Expression Analysis (LTEA) Assay for DNA damage-inducible transcript 3 (DDIT3) using HepaRG (AID 2283488)
# Procedure, shortened: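 Changes in DDIT3 transcript, in either direction relative to 0.5% DMSO vehicle, were quantified by TaqMan qRT-PCR after 48 h chemical exposure of HepaRG cells at 8 concentrations, maximum 100 uM.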
# [18] = read-out: Cytochrome P450 3A7 (Homo sapiens) (UniProt P24462); assay: LTEA_HepaRG_CYP3A7: Life Technologies and Expression Analysis (LTEA) Assay for CYP3A7 using HepaRG (AID 2283492)
# Procedure, shortened: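 CYP3A7 transcript levels were read by TaqMan qRT-PCR on Fluidigm arrays after 48 h chemical exposure of human HepaRG cells, with housekeeping-gene normalisation. Eight half-log concentrations up to 100 uM in 0.5% DMSO were tested in duplicate.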
# Cytochrome P450 2C19 (Homo sapiens), sequence (P33261 whole entry, looked up): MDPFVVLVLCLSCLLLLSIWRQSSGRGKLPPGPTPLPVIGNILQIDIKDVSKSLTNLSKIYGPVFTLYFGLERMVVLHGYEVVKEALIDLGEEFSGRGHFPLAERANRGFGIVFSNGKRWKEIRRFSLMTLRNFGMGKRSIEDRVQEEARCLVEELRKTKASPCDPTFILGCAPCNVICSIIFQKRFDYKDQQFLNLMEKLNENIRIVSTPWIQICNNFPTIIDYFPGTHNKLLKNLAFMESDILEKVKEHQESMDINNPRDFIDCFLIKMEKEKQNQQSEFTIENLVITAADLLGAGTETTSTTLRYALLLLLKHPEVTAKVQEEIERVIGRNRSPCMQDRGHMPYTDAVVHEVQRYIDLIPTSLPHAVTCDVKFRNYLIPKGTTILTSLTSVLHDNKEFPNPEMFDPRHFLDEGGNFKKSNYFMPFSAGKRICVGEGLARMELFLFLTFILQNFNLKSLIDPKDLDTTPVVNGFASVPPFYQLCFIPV
# Cytochrome P450 3A4 (Homo sapiens), sequence (P08684 whole entry, looked up): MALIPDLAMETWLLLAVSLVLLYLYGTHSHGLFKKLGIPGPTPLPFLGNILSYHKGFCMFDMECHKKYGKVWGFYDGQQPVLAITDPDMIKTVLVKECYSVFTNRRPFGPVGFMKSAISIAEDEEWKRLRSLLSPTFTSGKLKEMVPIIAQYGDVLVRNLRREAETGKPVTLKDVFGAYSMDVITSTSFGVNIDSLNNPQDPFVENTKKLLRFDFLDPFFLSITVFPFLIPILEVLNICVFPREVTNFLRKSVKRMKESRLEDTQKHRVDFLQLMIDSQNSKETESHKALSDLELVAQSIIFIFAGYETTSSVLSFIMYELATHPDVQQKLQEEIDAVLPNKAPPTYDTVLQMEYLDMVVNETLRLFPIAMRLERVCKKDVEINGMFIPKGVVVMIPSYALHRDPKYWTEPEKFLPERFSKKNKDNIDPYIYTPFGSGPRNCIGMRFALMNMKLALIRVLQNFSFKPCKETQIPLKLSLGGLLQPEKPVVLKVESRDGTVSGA
# Cytochrome P450 3A7 (Homo sapiens), sequence (P24462 whole entry, looked up): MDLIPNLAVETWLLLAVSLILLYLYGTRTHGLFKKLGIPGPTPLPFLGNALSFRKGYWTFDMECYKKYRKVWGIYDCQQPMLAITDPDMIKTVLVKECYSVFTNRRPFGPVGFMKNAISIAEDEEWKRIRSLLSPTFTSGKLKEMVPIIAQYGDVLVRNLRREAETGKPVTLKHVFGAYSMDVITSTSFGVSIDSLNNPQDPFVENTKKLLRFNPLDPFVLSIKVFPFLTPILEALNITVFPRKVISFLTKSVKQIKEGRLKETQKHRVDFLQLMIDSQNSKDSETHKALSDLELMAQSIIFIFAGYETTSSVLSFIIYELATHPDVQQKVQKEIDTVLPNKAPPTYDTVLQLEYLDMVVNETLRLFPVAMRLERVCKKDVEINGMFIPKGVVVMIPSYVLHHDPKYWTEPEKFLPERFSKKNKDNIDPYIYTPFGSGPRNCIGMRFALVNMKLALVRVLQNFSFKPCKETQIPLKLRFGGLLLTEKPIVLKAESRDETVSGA
structure (smiles),measurement,setting,value
c1ccc2c(c1)Cc1ccccc1-2,outcome,[1],inactive
same,outcome,[2],inactive
same,AC50,[3],31.9 µM (active)
same,outcome,[4],inactive
same,outcome,[5],inactive
same,outcome,[6],inactive
same,outcome,[7],inactive
same,outcome,[8],inactive
same,outcome,[9],inactive
same,outcome,[10],inactive
same,outcome,[11],inactive
same,outcome,[12],inactive
same,outcome,[13],inactive
same,outcome,[14],inactive
same,outcome,[15],inactive
same,outcome,[16],inactive
CN(C)C=O,outcome,[1],inactive
same,outcome,[2],inactive
same,outcome,[3],inactive
same,outcome,[4],inactive
same,outcome,[5],inactive
same,outcome,[6],inactive
same,outcome,[7],inactive
same,outcome,[8],inactive
same,outcome,[9],inactive
same,outcome,[10],inactive
same,outcome,[11],inactive
same,outcome,[12],inactive
same,outcome,[13],inactive
same,outcome,[14],inactive
same,outcome,[15],inactive
C#C[C@]1(O)CC[C@H]2[C@@H]3CCC4=CC(=O)CC[C@@H]4[C@H]3CC[C@@]21C,outcome,[1],inactive
same,outcome,[2],inactive
same,AC50,[3],9.72 µM (active)
same,AC50,[4],9.92 µM (active)
same,AC50,[5],6.29 µM (active)
same,AC50,[7],0.124 µM (active)
same,AC50,[8],0.0465 µM (active)
same,outcome,[17],inactive
same,AC50,[10],22.9 µM (active)
same,outcome,[11],inactive
same,outcome,[12],inactive
same,outcome,[14],inactive
same,AC50,[15],0.299 µM (active)
same,AC50,[16],6.05 µM (active)
ClC1=C(Cl)C(Cl)(Cl)C(Cl)=C1Cl,outcome,[1],inactive
same,outcome,[2],inactive
same,outcome,[3],inactive
same,outcome,[4],inactive
same,outcome,[5],inactive
same,outcome,[6],inactive
same,outcome,[7],inactive
same,outcome,[8],inactive
same,outcome,[9],inactive
same,outcome,[10],inactive
same,outcome,[11],inactive
same,outcome,[12],inactive
same,outcome,[13],inactive
same,outcome,[14],inactive
same,outcome,[15],inactive
NC(=O)N(O)[C@@H]1C=C[C@H](Oc2cccc(Oc3ccc(F)cc3)c2)C1,AC50,[1],21.2 µM (active)
same,outcome,[2],inactive
same,AC50,[3],34.4 µM (active)
same,AC50,[4],76.7 µM (active)
same,AC50,[5],27.3 µM (active)
same,AC50,[6],58.8 µM (active)
same,AC50,[7],32.1 µM (active)
same,AC50,[8],30.8 µM (active)
same,AC50,[9],72.1 µM (active)
same,outcome,[10],inactive
same,AC50,[11],12.7 µM (active)
same,outcome,[12],inactive
same,AC50,[18],33.7 µM (active)
same,outcome,[13],inactive
same,AC50,[14],74.2 µM (active)
same,AC50,[15],74.2 µM (active)
same,AC50,[16],51 µM (active)
O=C(O)c1ccccc1C(c1ccc(O)cc1)c1ccc(O)cc1,outcome,[1],inactive
same,outcome,[2],inactive
same,AC50,[3],3.65 µM (active)
same,outcome,[4],inactive
same,outcome,[5],inactive
same,outcome,[6],inactive
same,outcome,[7],inactive
same,outcome,[8],inactive
same,outcome,[9],inactive
same,outcome,[10],inactive
same,outcome,[11],inactive
same,outcome,[12],inactive
same,outcome,[13],inactive
same,outcome,[14],inactive
same,outcome,[15],inactive
same,outcome,[16],inactive
CCCOC(=O)c1ccc(O)cc1,outcome,[1],inactive
same,outcome,[2],inactive
same,outcome,[3],inactive
same,outcome,[5],inactive
same,outcome,[6],inactive
same,outcome,[7],inactive
same,outcome,[8],inactive
same,outcome,[17],inactive
same,outcome,[10],inactive
same,outcome,[11],inactive
same,outcome,[12],inactive
same,outcome,[13],inactive
same,outcome,[14],inactive
same,outcome,[15],inactive
CC(C)(C)c1cccc(C(C)(C)C)c1O,outcome,[1],inactive
same,outcome,[2],inactive
same,outcome,[3],inactive
same,outcome,[4],inactive
same,outcome,[5],inactive
same,outcome,[6],inactive
same,outcome,[7],inactive
same,outcome,[9],inactive
same,outcome,[11],inactive
same,outcome,[12],inactive
same,outcome,[13],inactive
same,outcome,[14],inactive
same,outcome,[15],inactive
same,outcome,[16],inactive
